Assay outcomes (PubChem BioAssay)
BoNT F protease = BoNT/F light chain protease inhibitors, primary screen, biochemical, flow cytometry, MLPCN library | Multiplex microsphere protease cleavage assay | actives 0.22% (n = 360,000) | inhibition, % at 10 µM | Botulinum neurotoxin type F light chain protease (Clostridium botulinum); in the data active means inhibition above about 35%, passing the limit was not always enough; inconclusive means no clear call, values can overlap the other calls; further: plate controls were buffer without enzyme for full effect and enzyme alone for no effect
Bead autofluor = flagged as autofluorescent in microsphere protease counterscreen | compound autofluorescence counterscreen, microsphere flow cytometry; active compounds read high | fluorescence intensity (concentration not given with the values) | actives 3.1% (n = 360,000) | AID 624483; in the data active means fluorescence intensity above about 16000; inconclusive means no clear call, values can overlap the other calls
Anthrax LF inh2 = Bacillus anthracis LF protease inhibitors, primary screen, biochemical, multiplex microsphere, MLPCN library. Lethal factor (Bacillus anthracis), P15917. inhibition, % at 10 µM. actives 0.12% (n = 360,000). multiplex microsphere protease cleavage assay; further: plate controls were buffer without enzyme for full effect and enzyme alone for no effect
BoNT-A LC inh2 = BoNT/A light chain protease inhibitors, primary screen, biochemical, flow cytometry, MLPCN library | multiplex microsphere protease substrate cleavage | Botulinum neurotoxin type A light chain protease (Clostridium botulinum A str. ATCC 3502) | actives 0.17% (n = 360,000) | inhibition, % at 10 µM; further: plate controls were buffer without enzyme for full effect and enzyme alone for no effect
BJeLR viability = MLPCN primary cell-based screen for lethality selective to Ras in HRASV12 cells. inhibition, % (test concentration not listed). BJeLR (HRASV12) viability, CellTiter-Glo ATP luminescence, 48 h. actives 0.17% (n = 300,000); in the data active means inhibition above about 50%; inconclusive means no clear call, values can overlap the other calls
Numbers without * were called inactive; u = inconclusive; x = no result shown; ! = not active in a repeat. Shown are actives, neighbours in structure and some others; about 3.5% of the full set was active somewhere. Unless noted, no stated cut-off is given here; in the data, active means inhibition above about 30%; inconclusive means no clear call, values can overlap the other calls; inactive means below that.

SMILES	BoNT F protease	Bead autofluor	Anthrax LF inh2	BoNT-A LC inh2	BJeLR viability
N/C(=N/OCC(=O)Nc1cccc2ccccc12)c1nonc1N	-3	17291*	2	-2	4
Cc1onc(-c2c(Cl)cccc2Cl)c1C(=O)NCCN1CCOCC1	7	10476	0	0	-19
O=C(NC1(C(F)(F)F)C(=O)Nc2c1c(=O)[nH]c(=O)n2Cc1ccccc1)c1ccc(Cl)cc1Cl (stereo unspecified)	-3	16727*	-6	-2	-1
COc1ccc(CNC(=O)COC(=O)c2ccccc2C(=O)c2ccccc2)cc1	6	3366	0	1	1
Cn1c(=O)c2c(-c3ccccc3)n(-c3cc(Cl)c([N+](=O)[O-])cc3O)cc2n(C)c1=O	-127	21612*	-20	-18	x
Cc1ccc(N(C)S(=O)(=O)c2ccc(C)cc2)cc1	-6	24242*	0	-4	-13
CCCCCCN1C[C@H](n2cc(C3CC3)nn2)[C@@H](O)C[C@@H]1c1ccc(Cl)cc1	-1	3912	1	0	x
CCn1c(=O)n(CC)c2cc(S(=O)(=O)N3CCCCC3)c(C)cc21	-4	10905	-6	0	x
CC1(C)CC(=O)c2cnc(N3CCc4ccccc43)nc2C1	x	x	x	x	-3
COc1ccc(-n2c(NCCN(C)C)nc3sc4c(c3c2=O)CCCCC4)cc1	-1	22405*	0	0	1
Cc1nn(CCOc2ccccc2)c(=O)n1-c1ccccc1	-1	22975*	-4	0	1
C[C@H]1CCC[C@@H](O)CCC/C=C/c2cc(O)cc(O)c2C(=O)O1	-4	20416*	-4	-3	-2
CC(C)CCNC(=O)CN(C(=O)Cn1nnc(-c2ccccc2F)n1)c1cccc2c1CCCC2	7	20259*	-10	4	-8
O=C(NN1C(=O)/C(=C\c2cccnc2)SC1=S)C(c1ccccc1)c1ccccc1	3	2033	2	1	-2
O=C(COc1ccc2c(-c3ccccc3)cc(=O)oc2c1)N1C[C@H]2C[C@@H](C1)c1cccc(=O)n1C2	-9	5326	2	0	x
CCCCCCNC(=O)Cc1nc2nc(C)cc(C)n2n1	4	20841*	-6	3	-6
CCS(=O)(=O)C(=C(Nc1ccc(OC)cc1)Nc1ccc(OC)cc1)S(=O)(=O)CC	-8	22992*	-7	-2	-1
Cc1nc(N2CCN(c3ccccc3)CC2)nc2c1C(=O)CCC2	0	22851*	-3	1	0
CC(C)NC(=O)/C(=C\c1cccc([N+](=O)[O-])c1)NC(=O)c1ccccc1	-1	22798*	-2	2	-3
CCc1ccc(C(=O)NNC(=O)c2cc(S(=O)(=O)N(C)C)ccc2N2CCCC2)cc1	4	4877	3	2	-3
COc1cccc(C(C)(O)c2nc(-c3ccoc3)cs2)c1 (stereo unspecified)	-3	4264	-6	0	x
CCC(=O)Nc1ccc(C(=O)N/N=C/c2ccccc2[N+](=O)[O-])cc1	-4	23894*	-2	-2	21
O=C(Cc1ccc([N+](=O)[O-])cc1)N/N=C/c1ccc([N+](=O)[O-])o1	-6	3338	-2	0	55*
COc1ccc(S(=O)(=O)N2CCC3(CC2)OCCN3S(=O)(=O)c2cccs2)cc1OC	-85	20013*	-16	-63	10
COc1ccccc1CNC(=O)C1CCN(C(=O)N(C)C)CC1	1	20518*	-2	0	-9
SMILES	BoNT F protease	Bead autofluor	Anthrax LF inh2	BoNT-A LC inh2	BJeLR viability
CC(C(=O)Nc1sc2c(c1C(=O)NCc1ccco1)CCCC2)N1C(=O)c2ccccc2C1=O (stereo unspecified)	-9	3525	-2	-1	19
CSc1ccccc1C(=O)NCCSc1ccccc1	-2	16492*	-4	-1	10
CCNC(=S)NNC(=O)c1cc(CC(C)C)nc2ccccc12	1	22680*	0	u	3
CCOC(=O)Nc1c(C)n(C)n(-c2ccccc2)c1=O	10	19722*	-12	12	-8
O=C(CCC(=O)NC1CCCCCCC1)Nc1nnc(C(F)(F)F)s1	-6	8566	-1	-1	-12
COc1ccc(O)c(C2NC(CC(C)C)(C(=O)O)C3C(=O)N(Cc4ccccc4)C(=O)C23)c1 (stereo unspecified)	-1	16430*	-2	-1	-3
Cc1ccc(N2C(=O)NC(=O)/C(=C/c3ccc(OC(=O)c4cccs4)cc3)C2=O)cc1	-6	24767*	-4	u	-4
O=C(CCCc1nc(-c2ccccc2)no1)NCc1cccnc1	-8	24495*	0	u	2
CC(=O)Nc1cccn(Cc2c(Cl)cccc2Cl)c1=O	-6	2775	-3	-1	3
CN(c1ccccc1)C(c1ccc(F)cc1)c1nnnn1C1CCCC1 (stereo unspecified)	-8	23833*	-5	u	5
CCCc1cc(=O)n2[nH]c(C(F)(F)F)nc2n1	-6	3903	-8	0	7
O=C(NCCCCNC(=O)c1ccc(Cl)s1)c1ccc(Cl)s1	4	3266	0	0	6
Cc1cc(C(=O)NCc2ccco2)cs1	-4	9797	-1	0	2
COCCCNC(=O)CCCn1c(=O)[nH]c2ccccc2c1=O	-13	4262	-2	-1	6
COc1ccc(C(CNC(=O)CNC(=O)c2ccccc2Cl)N2CCCC2)cc1 (stereo unspecified)	9	7350	-4	-4	2
O=C(COc1ccccc1[N+](=O)[O-])Nc1cc(Cl)ccc1C(=O)O	-2	5117	-2	0	2
CC(C)(C)c1ccc(Oc2ccc(NC(=O)c3ccccc3C(=O)O)cn2)cc1	48*	3836	u	-4	-10
COc1ccc(/C=C2\SC(=O)N(CCCC(=O)Nc3cc(Cl)ccc3C(=O)O)C2=O)cc1	-8	3058	-4	0	x
CCCCSc1nnc2c(n1)[nH]c1ccccc12	2	21409*	1	-1	13
CC1=CC(C)=Nc2ccc(C)cc2N1	-9	18983*!	3	0	14
CN1C(=O)C(Cc2nc3ccccc3c(=O)n2-c2ccccc2)c2ccccc21 (stereo unspecified)	2	19805*	-1	u	-3
O=C(NC1CCCC1)C1CCN(C(=O)c2ccccc2Cl)CC1	4	4192	-3	-2	5
COCC(=O)N(C)C[C@@H]1Oc2cc(-c3ccc(F)cc3)ccc2S(=O)(=O)N([C@H](C)CO)C[C@H]1C	5	3363	5	0	x
O=C(c1ccc(-n2cccc2)cc1)N1CCN(Cc2ccccc2)CC1	-5	6926	-16	1	x
CC(C)(C)CC(C)(C)n1nnnc1N	0	4312	5	0	x
CCOC(=O)c1ccc(NC(=O)CSCc2ccco2)cc1	-3	16501*	0	u	-4
Cc1nnc2ccc(N3CCCC3)nn12	8	4256	3	1	0
Cc1cccc(N(CC(=O)N2CCN(c3ccc(F)cc3)CC2)S(C)(=O)=O)c1C	5	4507	0	-1	1
